# Laboratory results published in PubChem BioAssay AID1259240 (Keith Lab, Institute of Cancer Science, University of …, 2017).
# Values without a mark were called inactive. Calls of active or inactive are those of the source. Rule as the data show it: active = fold change mostly below about -2 (no sharp cut-off); inactive = mostly above about -1.8.
# Assay: modulation of TERT promoter-driven luciferase – cell-based, luciferase reporter, human, primary screen (AID 1259240)
# Conditions: A2780 TERT promoter luciferase reporter, 16 h; at 20 µM, fold versus average of vehicle-only wells
SMILES,fold change,outcome
c1cc2nncn2nc1N1CCN(C2CCCCC2)CC1,-1.21,
Cc1ccccc1-n1cnc2c(sc3nc(N4CCOCC4)c4c(c32)CC(C)(C)OC4)c1=O,-1.84,
CC1(C)CC2CC(C)(CN2C(=O)CSc2nc(-c3ccco3)cc(C(F)(F)F)n2)C1 (stereo not given),-1.47,
O=C(Nc1ccc(F)cc1)c1c[nH]n2c(=O)cc(C3CCNCC3)nc12,-1.37,
COC(CNS(=O)(=O)c1cccc2cccnc12)OC,-1.06,
Cc1nc2sccn2c1-c1csc(Nc2ccc(O)cc2)n1,-1.8,
CCS(=O)(=O)N1N=C(c2ccc(NS(C)(=O)=O)cc2)CC1c1ccccc1 (stereo not given),1.35,
NC(=O)c1c(NC(=O)c2csc3c2CCCC3)sc2c1CCCC2,-1.89,
CCOC(=O)c1nnn(-c2nonc2N)c1CNc1ccc(F)cc1,1.3,
COc1ccc(C2CC(=O)Nc3cc(OC)cc(OC)c32)c(OC)c1 (stereo not given),-1.41,
CN(C)c1nc(C(N)=O)nc(N2CCOCC2)n1,1.62,
c1ccc(N2CCN(c3nc4ccccc4n4cnnc34)CC2)cc1,1.17,
O=C(Nc1cnn(Cc2ccc(F)cc2)c1)c1cc(C2CC2)on1,-1.17,
O=c1c2ccccc2nc(N2CCOCC2)n1Cc1ccccc1,-1.33,
Cc1c(NC(=O)c2cc(C3CC3)on2)c(=O)n(-c2ccccc2)n1C,-1.33,
CCOC(=O)CNC(=O)CSc1nc(C)nc2c1c(=O)n(C)c(=O)n2C,1.49,
Cc1ccn(CN2CCN(Cn3ccc(C)n3)C2=S)n1,1.29,
O=C1c2ccccc2C(=O)N1CCC1=NCCc2ccccc21,-1.59,
COc1ccc(-c2cc(N3C(=O)Nc4ccccc4N3O)n[nH]2)cc1OC,1.2,
O=C(Cn1c(=O)oc2cc(S(=O)(=O)N3CCc4ccccc43)ccc21)NC1CCCC1,-1.1,

SMILES,fold change,outcome
CCOC(=O)C1CCN(c2c(Nc3ccc4c(c3)OCCO4)c(=O)c2=O)CC1,-1.02,
C=CCN(C(=O)C1CCC(CNS(=O)(=O)c2cccc3nsnc23)CC1)C1CCCCC1 (stereo not given),-1.05,
Nc1ccc(-c2nc3cc(N)c(Cl)cc3[nH]2)cc1,-4.84 (active),
O=C1CC(c2cc3c(cc2Cl)OCO3)c2cc3c(cc2N1)OCCO3 (stereo not given),1.12,
CCOCCCNc1nc2c(-c3ccccc3)nnn2c2ccccc12,1.12,
O=C(Nc1cccnc1)c1ccc2c(c1)C1C3CCC(C3)C1C(c1ccccc1)N2 (stereo not given),-1.08,
Cc1ccc(-c2nc3cnccn3c2Nc2ccccc2C)o1,-1.64,
CCc1ccc2nc(NC3=NCN(CCN4CCOCC4)CN3)nc(C)c2c1,-1.26,
Cc1ccc(-n2c(-c3ccco3)nc3c(cnn3-c3ccccc3C)c2=O)cc1F,-1.09,
CC1CCCC(NS(=O)(=O)c2cccc3cccnc23)C1C (stereo not given),-3.72 (active),
Cc1cc2[nH]c(=O)c(CCO)c(C)n2n1,,inactive
O=C(Nc1ccc(C(F)(F)F)cc1)C1CCCN1S(=O)(=O)c1cccc2nsnc12 (stereo not given),-1.19,
CCOc1nc(-c2ccncc2)nc2ccccc12,-4.22 (active),
CCOC(=O)C1CCCN(c2c(N3CCOCC3)c(=O)c2=O)C1 (stereo not given),-1.15,
CCOC(=O)C1=C(CS(=O)(=O)c2ccccc2)NC(=O)NC1c1cccc(Br)c1 (stereo not given),1.6,
CCc1ccc(S(=O)(=O)n2c(C)nc3ccccc32)cc1,-2.42 (active),
O=C(NCc1ccccn1)c1cccn2c(=O)c3c4c(sc3nc12)CCCC4,-1.8,
CCOC(=O)Cn1c(=O)oc2cc(S(=O)(=O)NC3CCCC(C)C3C)ccc21 (stereo not given),1.21,
CCOC(=O)c1sc(NC(=O)c2cc(C)no2)c(C(=O)OCC)c1C,1.26,
O=C1C(c2sc3ccccc3c2O)=Nc2c1ccc1ccccc21,,active
